# Measurements from PubChem BioAssay (NCATS).
# Results filed as inconclusive are left out. A number with no mark means an inactive call. The call rests on the fitted dose curve; in most records, active means well fitted cell-killing curve with a large enough effect; inconclusive means small, poorly fitted or top-dose-only effect; inactive means flat fitted curve, though single readings scatter.
# Experiment: qHTS of pediatric cancer cell lines to identify multiple opportunities for drug repurposing: Primary screen for TC32 cells (AID 1347089); further: nearly all actives have a fitted effect of over 60% in size
# Details: TC32 Ewing sarcoma viability, CellTiter-Glo luminescence, 48 h; series mostly up to 45.8 µM; activity change, negative = cytotoxic: at the top concentration
# How it was run: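 Luminescent CellTiter-Glo read-out of metabolically active TC32 cells after 48 h compound exposure. Primary: MIPE 11-point, 0.78 nM–46 µM; NPC 8-point, 0.59 nM–46 µM. Confirmatory: 11-point dilutions.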
# On the % scale 0 is the no-effect control and ±100 the full control effect.
row,SMILES,"activity change, negative = cytotoxic"
1,C=CCn1c(=O)n([C@@H]2O[C@H](CO)[C@@H](O)[C@H]2O)c2nc(N)[nH]c(=O)c21,16.4%
2,O=C1c2c(O)cccc2Cc2cccc(O)c21,2.1%
3,CC1(C)OC(=O)NC1=O,-8.03%
4,CCOc1ccc2ccccc2c1C(=O)N[C@@H]1C(=O)N2[C@@H]1SC(C)(C)[C@@H]2C(=O)O,-2.59%
5,CC1CC(OC(=O)C(O)c2ccccc2)CC(C)(C)N1C (centres undefined),3.68%
6,OCC(CO)N[C@H]1C[C@](O)(CO)[C@@H](O)[C@H](O)[C@H]1O,9.63%
7,CCn1cc(C(=O)O)c(=O)c2cnc(N3CCNCC3)nc21,7.59%
8,CC1(C)CO[C@@H](CC(=O)O)CN1,9.52%
9,CCCCC(CC)COC(=O)c1ccccc1O (centres undefined),8.93%
10,CCN(CC)C(=O)Nc1ccc(OCC(O)CNC(C)(C)C)c(C(C)=O)c1 (centres undefined),9.8%
11,C[C@@H]1CC[C@@]2(OC1)O[C@H]1C[C@H]3[C@@H]4CC[C@H]5C[C@@H](O)CC[C@]5(C)[C@H]4CC(=O)[C@]3(C)[C@H]1[C@@H]2C,10.8% [at 4.81 µM]
12,C[C@@H]1CN(c2c(F)c(F)c3c(=O)c(C(=O)O)cn(C4CC4)c3c2F)C[C@H](C)N1,13% [at 16 µM]
13,Cc1ccc(C(C)C)cc2c(C)ccc1-2,2.3%
14,Cc1cc(O)cc2c1O[C@](C)(CCC[C@H](C)CCC[C@H](C)CCCC(C)C)CC2,6.13%
15,COc1ccc(S(=O)(=O)Nc2nnc(CC(C)C)s2)cc1,5.72%
16,CCCCN1CCCC[C@H]1C(=O)Nc1c(C)cccc1C,-8.75%
17,CC(=O)CCC(=O)O,7.49%

row,SMILES,"activity change, negative = cytotoxic"
1,CN(C)CC[C@@H](c1ccc(Cl)cc1)c1ccccn1,4.22%
2,NC(=O)NC(=O)Cc1ccccc1,5.16%
3,CC1=C(C/C=C(\C)CCC[C@H](C)CCC[C@H](C)CCCC(C)C)C(=O)c2ccccc2C1=O,7.06%
4,COc1ccccc1O,8.57% [at 92.2 µM]
5,Nc1nc2c(ncn2CCC(CO)CO)c(=O)[nH]1,5.12%
6,N[C@H]1C(O)O[C@H](CO)[C@@H](O)[C@@H]1O (some centres undefined),11%
7,C[C@@H](O)[C@H](N)C(=O)O,-0.0219% [at 16 µM]
8,CC1(C)[C@@H]2CC[C@@]1(C)C(=O)C2,10.2%
9,C[C@@H]1CCN(C(=O)[C@H](CCCN=C(N)N)NS(=O)(=O)c2cccc3c2NC[C@H](C)C3)[C@@H](C(=O)O)C1,11.4%
10,Nc1ccc(S(=O)(=O)Nc2ccccc2)cc1,17.6%
11,Oc1cccc(O)c1,0%
12,NCCNCCNCCNCCN,6.7% [at 9.17 µM]
13,C[C@H](N)[C@H](O)c1cccc(O)c1,14.9%
14,O=C(Oc1ccccc1C(=O)O)c1ccccc1O,17%
15,Nc1ccc(S(=O)(=O)NC(=O)c2ccccc2)cc1,5.36%
16,Cc1cc2nc3c(=O)[nH]c(=O)nc-3n(C[C@H](O)[C@H](O)[C@H](O)CO)c2cc1C,2.18% [at 16 µM]
17,O=C1O[C@H]([C@@H](O)CO)C(O)=C1O,3.55%
